This note sets out measurements from PubChem BioAssay (Tox21).

Each structure is given as a SMILES string. Records with an inconclusive call do not appear. Activity calls are given as the source filed them. Calls follow the shape of the dose curve; as a rule, active = well fitted cell-killing curve with a large enough effect in the repeat runs; inconclusive = weak or mixed curves, or effect the other way; inactive = no such curve, though single readings can be large or run the other way.
% is scaled to controls: 0 for no effect and ±100 for the full control effect.

This test can be described thus: qHTS assay to identify small molecule antagonists of the progesterone receptor (PR) signaling pathway - cell viability counter screen (AID 1346798). Also: nearly all actives have a fitted effect of over 50% in size. To be noted: PR-UAS-bla HEK293T viability, CellTiter-Glo luminescence, 16 h; series mostly up to 92.4 µM; activity change, negative = cytotoxicity: at the top concentration. The text has this: National Center for Advancing Translational Sciences [NCATS]
NIH Chemical Genomics Center [NCGC]
U.S. Environmental Protection Agency [EPA]
National Institutes of Environmental Health Sciences [NIEHS]
National Toxicology Program [NTP]
U.S. Food and Drug Administration [FDA]
Progesterone receptor (PR), a nuclear hormone receptor, plays an important role in development, metabolic homeostasis and reproduction. It is activated by the steroid hormone progesterone. Endocrine disrupting chemicals (EDCs) and their interactions with steroid hormone receptors like PR causes disruption of normal endocrine function. To identify the compounds that inhibit PR signaling, a PR-UAS-bla GripTite cell line i.e. PR-UAS-bla HEK293T (Invitrogen, Carlsbad, CA, USA) containing a beta-lactamase reporter gene under the control of an UAS response element was used to screen Tox21 10K compound library. The cytotoxicity of the Tox21 compound library against the PR-bla cell line was tested in parallel by measuring the cell viability using CellTiter-Glo assay in the same wells.
Tox21 Assay Protocol Summary:
PR-UAS-bla HEK293T cells were dispensed at 3,000 cells/4 uL of assay medium containing 2% charcoal stripped FBS per well into black wall/clear-bottom 1536-well plates using a Multidrop Combi (ThermoFisher Scientific, Waltham, MA) dispenser. After the assay plates were incubated at a 37C and 5% CO2 for 4 hr, 23 nL of compounds dissolved in DMSO, positive controls or DMSO only was transferred to the assay plate by a Pintool station (Kalypsys, San Diego, CA), followed by addition of 1 uL of R5020 in assay medium using a Flying Reagent Dispenser (FRD, Aurora Discovery, San Diego, CA). The plates were incubated at 37C and 5% CO2 for 16 hr. Then 1 uL of LiveBLAzer B/G FRET substrate was added using a Flying Reagent Dispenser, the plates were incubated at room temperature for 2 hours, and fluorescence intensity was measured by an Envision plate reader (PerkinElmer, Shelton, CT). For cell viability readout that measures cytotoxicity, 4 uL/well of CellTiter-Glo reagent was added into the assay plates using a FRD. After 30 min incubation at room temperature, the luminescence intensity in the plates was measured using a ViewLux (PerkinElmer) plate reader.
(In qHTS, concentration-response curves come from the screen itself.)
For the compound `CC(=O)OC1CC(C)OC(C)O1` (stereo not given), the outcome was inactive.

As for `C=CC(C)CCCC(C)(C)O` (stereo not given), the compound was called inactive.

Consider `CC(C)(C#N)c1cc(Cn2cncn2)cc(C(C)(C)C#N)c1`, for which the “activity change, negative = cytotoxicity” value is -1.82% [at 42.5 µM] (inactive).

On to `OCc1ccccc1`, for which the “activity change, negative = cytotoxicity” value is -3.14% (inactive).

As to `CCCCCC(=O)O`, the “activity change, negative = cytotoxicity” value was -4.96% (inactive).

With `CCO[Si](CCC#N)(OCC)OCC`, the outcome was inactive.

Consider `CCOCCOCCOCCO`, for which the result was inactive.

Consider `COc1ccc(OC)cc1`, for which the outcome was inactive.

For the compound `O=C(O)c1cc2ccccc2cc1O`, the result was inactive.

Regarding `Clc1ccccn1`, the compound was called inactive.

Take `O=C(O)Cn1c(=O)n(Cc2ccc(Br)cc2F)c(=O)c2ccc(Cl)cc21`: the compound was classed as inactive.

With `CCNc1ccccc1`, the outcome was inactive.

Consider `O=C(O)c1ccc(S(=O)(=O)N(Cl)Cl)cc1`, for which the outcome was inactive.

For the compound `COc1ccc(C)cc1N`, the outcome was inactive.

On to `COC(=O)CCCC(=O)OC`, for which the “activity change, negative = cytotoxicity” value was -7.3% (inactive).

For the compound `CC(=O)OCc1ccco1`, the compound was classed as inactive.

`CC(CCO)CC(C)(C)C` (stereo not given): the result was inactive.

Turning to `Brc1ccc(Br)c(Br)c1`, the result was inactive.

As to `C=Cc1ccc(C)cc1`, the call was inactive.

Consider `O=C(O)c1ccccc1C(=O)O`, for which the “activity change, negative = cytotoxicity” value was -6.33% (inactive).

Regarding `NCCN1CCNCC1`, the outcome was inactive.

Regarding `CCNc1cccc(C)c1`, the “activity change, negative = cytotoxicity” value is 18.9% (inactive).

Take `CC1(C)OC[C@@H]2O[C@@]3(C(=O)O)OC(C)(C)O[C@H]3[C@@H]2O1`: the result was inactive.

In the case of `CC1(C)NC(=O)NC1=O`, the compound was classed as inactive.

Consider `CCCCCCCO`, for which the outcome was inactive.

For the compound `NC(=S)NNC(N)=S`, the call was inactive.

As to `Cc1ccc(S(=O)(=O)N=C=O)cc1`, the compound was classed as inactive.

As to `C=CC[N+](C)(C)CC=C`, the call was inactive.

As to `CCOC(=O)c1ccc(N)cc1`, the “activity change, negative = cytotoxicity” value is -16% [at 42.5 µM] (inactive).

For `O=C1C(c2[nH]c3ccccc3c2O)=Nc2ccccc21`, the result was inactive.

For `CCCCCCCCCCCCCCCC(=O)OC(C)C`, the outcome was inactive.

`CC(C)OP(=O)(CP(=O)(OC(C)C)OC(C)C)OC(C)C`: the “activity change, negative = cytotoxicity” value was -5.03% [at 42.5 µM] (inactive).

`O=[N+]([O-])c1ccc2nc[nH]c2c1`: the result was inactive.

Regarding `OCc1cccc(Oc2ccccc2)c1`, the outcome was inactive.

As to `CN/C(=C\[N+](=O)[O-])NCCSCc1csc(CN(C)C)n1`, the call was inactive.

Turning to `CNC(=S)N(C)C`, the outcome was inactive.

On to `COC(=O)c1cccnc1`, for which the result was inactive.

Consider `CC(C)CC(C)O` (stereo not given), for which the “activity change, negative = cytotoxicity” value is -14% (inactive).

In the case of `C=CCCCCCCCCC(=O)O`, the outcome was inactive.

Turning to `CCNC(=S)NCC`, the outcome was inactive.
